# Pol eta inh-1 = qHTS for Inhibitors of Polymerase Eta | recombinant Pol eta, fluorescent DNA replication assay | actives 1.2% (n = 390,000) | Potency, µM (titrated, usually from 114 µM), inactives show at the top dose activity change, negative = inhibition, most hits filed as inhibitors; note: % is set by controls: 0 for no effect and ±100 for the full control effect
#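 Pol eta (10 nM) was preincubated with compounds for 15 min at room temperature, after which fluorescent replication substrate (50 nM final) was added to start the reaction. Fluorescence was read kinetically at 0 and 10 min.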
# WRN helicase inh = qHTS for Inhibitors of WRN Helicase. actives 0.46% (n = 360,000). Bifunctional 3'-5' exonuclease/ATP-dependent helicase WRN (Homo sapiens), Q14191. WRN helicase unwinding, fluorescent forked duplex, kinetic. Potency, µM (series often up to 114 µM), for the others: at the top dose activity change, negative = inhibition, most hits filed as inhibitors. AID 651768, 2012; note: % is set by controls: 0 for no effect and ±100 for the full control effect; nearly all actives have a fitted effect of over 55% in size
#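 WRN at 20 nM final was preincubated with compound for 15 min at room temperature; reaction started with 100 nM forked duplex oligonucleotide carrying fluorophore and quencher plus 2 mM ATP (final). Unwinding followed kinetically by red fluorescence (ex 525/em 598 nm).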
# FEN1 inhibitor = qHTS Assay for the Inhibitors of Human Flap endonuclease 1 (FEN1). P39748. Recombinant FEN1 flap cleavage, fluorescence, 15 min. Potency, µM (doses to about 114 µM), without a hit: top-dose activity change, negative = inhibition, actives largely listed as inhibitors. actives 0.35% (n = 390,000). AID 588795, 2011; note: % is set by controls: 0 for no effect and ±100 for the full control effect; nearly all actives have a fitted effect of over 65% in size
#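 Quantitative HTS format: each compound was titrated, incubated with 10 nM nuclease for 15 min at room temperature, then challenged with flap substrate at 50 nM final. Signal change over 15 min gave concentration–effect curves.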
# Pol iota inh = qHTS for Inhibitors of Polymerase Iota | DNA polymerase iota (Homo sapiens), Q9UNA4 | Pol iota fluorescent replication assay, 10 min | Potency, µM (highest dose often 115 µM), for inactives: at the highest dose activity, negative = inhibition, hits mostly inhibitors | actives 1% (n = 390,000) | AID 588590, 2011
# Target sequence (Q9UNA4 whole entry, looked up): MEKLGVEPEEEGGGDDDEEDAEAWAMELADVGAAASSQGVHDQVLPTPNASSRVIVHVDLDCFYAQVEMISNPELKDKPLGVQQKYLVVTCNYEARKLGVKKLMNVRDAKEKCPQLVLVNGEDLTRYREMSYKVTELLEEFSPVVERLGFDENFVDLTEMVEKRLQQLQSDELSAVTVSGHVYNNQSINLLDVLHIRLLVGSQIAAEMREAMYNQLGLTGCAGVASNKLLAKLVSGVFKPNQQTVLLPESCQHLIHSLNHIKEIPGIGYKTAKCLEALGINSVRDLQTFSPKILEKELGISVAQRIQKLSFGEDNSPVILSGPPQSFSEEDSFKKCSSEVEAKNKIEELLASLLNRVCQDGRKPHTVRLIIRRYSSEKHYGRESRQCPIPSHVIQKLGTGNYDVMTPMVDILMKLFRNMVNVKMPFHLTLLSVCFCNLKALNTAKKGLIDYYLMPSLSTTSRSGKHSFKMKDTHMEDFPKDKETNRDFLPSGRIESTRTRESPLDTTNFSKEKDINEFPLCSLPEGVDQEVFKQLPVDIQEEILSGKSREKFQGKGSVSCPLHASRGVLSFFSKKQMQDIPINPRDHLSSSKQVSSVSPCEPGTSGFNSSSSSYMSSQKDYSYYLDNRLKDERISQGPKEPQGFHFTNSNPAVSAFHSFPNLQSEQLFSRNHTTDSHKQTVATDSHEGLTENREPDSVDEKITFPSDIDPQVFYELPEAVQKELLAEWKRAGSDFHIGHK
#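 Fluorescent replication assay read twice, at 0 min and 10 min after adding 50 nM (final) substrate. Enzyme (10 nM) and compounds were first incubated 15 min at room temperature; enzyme-free buffer wells were negative controls.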
# Pol beta inh = qHTS Assay for Inhibitors of DNA Polymerase Beta. P06746. Pol beta primer extension/strand displacement, fluorescence kinetic. Potency, µM (highest dose often 114 µM), without a hit: top-dose activity change, negative = inhibition, actives largely listed as inhibitors. actives 1.3% (n = 340,000). AID 485314, 2010; note: % is set by controls: 0 for no effect and ±100 for the full control effect
#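 Preincubation: enzyme (10 nM) with compound, 15 min, RT. Reaction: substrate added to 50 nM final. Reads: 0 and 10 min. Analysis: normalized, Hill fit.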
# Pol kappa inh-1 = qHTS for Inhibitors of Polymerase Kappa; DNA polymerase kappa (Homo sapiens), Q9UBT6; purified Pol kappa, fluorescent DNA synthesis assay, 10 min; Potency, µM (doses to about 107 µM), for the others: at the top dose activity, negative = inhibition, hits mostly inhibitors; actives 0.53% (n = 400,000); AID 588579, 2011; note: % is set by controls: 0 for no effect and ±100 for the full control effect
#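 Activity was followed as the change in fluorescence between reads at 0 and 10 min after starting the reaction with 50 nM substrate. Beforehand, 10 nM polymerase had been preincubated with compound for 15 min at room temperature.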
# Pol kappa inh-2 = qHTS for Inhibitors of Polymerase Kappa: Confirmatory Assay for Cherry-picked Compounds; actives 76% (n = 920); Potency, µM, usual class: inhibitors; purified Pol-kappa, fluorescent strand-displacement substrate; shares compounds with Pol eta inh-1
# Pol eta inh-2 = qHTS for Inhibitors of Polymerase Eta: Confirmatory Assay for Cherry-picked Compounds; AID 720502, 2013; actives 64% (n = 2,600); shares compounds with Pol eta inh-1; Potency, µM, most hits filed as inhibitors; Pol eta primer extension, TAMRA/BHQ fluorescence, 10 min
# Numbers without * were called inactive; ? = inconclusive; / = no result shown; [ ] = remark or other dose. An excerpt weighted towards active compounds, which were near 2.4% of everything screened. Calls come from the whole dose curve; as a rule, active = well fitted curve in the direction sought with a large enough effect; inconclusive = small, poorly fitted or top-dose-only effect, or another doubt; inactive = no such curve, though single readings can be large; an effect the other way counts as inactive or inconclusive. Potency is the fitted concentration of half-maximal effect.
SMILES,Pol eta inh-1,WRN helicase inh,FEN1 inhibitor,Pol iota inh,Pol beta inh,Pol kappa inh-1,Pol kappa inh-2,Pol eta inh-2
Cc1nnc(SCC2=C(C(=O)O)N3C(=O)C(NC(=O)COc4ccccc4)C3SC2)s1 (configuration not stated),10µM*,?,-19%,?,/,79µM*,?,38*
O=C(N/N=C/C=C\c1ccco1)c1ccccn1,?,35µM*,?,?,?,50µM*,/,?
Cc1ccc([N+](=O)[O-])cc1S(=O)(=O)Nc1ccc(C(=O)N2CCN(C(=O)c3ccco3)CC2)cc1,22µM*,-5%[11.6 µM],-15%,?,/,?,/,?
CCOC(=O)c1cc(OC(=O)c2ccccc2C)n(-c2ccccc2)n1,-6%,/,-14%,6%,17%,12%,/,/
O=C(N/N=C/C=C\c1ccco1)c1cccnc1,?,-30%[57.1 µM],-3%,18µM*,19%,79µM*,/,?
O=C(O)c1cccc(-n2cccc2/C=C\[N+](=O)[O-])c1,20µM*,?,?,?,?,50µM*,/,60*
O=C(COc1ccccc1)Nc1ccc(S(=O)(=O)NCc2ccco2)cc1,18µM*,-32%[57.1 µM],2%,?,45µM*,?,/,?
CCN(CC)Cc1c(O)c(Cl)cc2c(C)cc(=O)oc12,20µM*,-9%[11.6 µM],-7%,?,10µM*,89µM*,/,?
COc1ccc(-c2nc3nc(C)cc(Nc4cccc(C(F)(F)F)c4)n3n2)cc1,?,/,18%,-17%,?,-7%,19*,/
Cc1ccc(C(=O)c2coc3cc([N+](=O)[O-])c(O)c([N+](=O)[O-])c23)cc1,20µM*,?,?,?,20µM*,?,?,/
O=C(O)Cc1sc(N/N=C\c2ccccc2)nc1-c1ccccc1,40µM*,-16%[11.6 µM],-17%,?,-24%,-44%,27*,48*
C[C@@]12CCC[C@H]1C1CC[C@H]3C[C@H](O)CC[C@]3(C)C1CC2 (some centres not stated),/,/,/,/,/,2%[19.4 µM],/,/
CSc1ccc(/C=C2\CCn3c2nc2cc(C(=O)O)ccc2c3=O)cc1,50µM*,-15%[11.6 µM],?,92%,-2%,-10%,/,?
Cc1c(C(=O)N(C)C)sc2c1c(=O)n(-c1ccc(F)cc1)c(=O)n2Cc1cc(=O)n2ccccc2n1,-11%,/,37%,7%,8%,1%[60.1 µM],/,/
CCCCOC(=O)c1cccc(NC(=O)c2cc3ccccc3o2)c1,-11%,/,-21%,-19%,-5%,-6%,/,/
COc1ccc(O)c(/C=N/NC(=S)Nc2cccc(S(=O)(=O)N(C)C)c2)c1,-9%,-22%,-24%,11%,-2%,-14%,/,/
O=c1cc(N2CCCCC2)[nH]c(=O)n1C1CCCCC1,-10%,-8%,-16%,-14%,3%,-9%,/,/
O=C(/C=C\c1ccco1)NC(=S)Nc1ccccc1O,22µM*,?,-3%,?,56µM*,?,/,?
COc1ccc(-c2nc3sc(CCNC(=O)C(=O)Nc4ccc(OC)c(OC)c4)c(C)n3n2)cc1,8%,/,-10%,5%,23%,-6%[60.1 µM],/,/
Cc1cccc(N(C)C(CNS(=O)(=O)c2ccccc2)c2ccccc2)c1 (configuration not stated),/,/,-20%,5%,3%,-10%,/,/
COC(=O)c1cnc(NC(=O)C2(C)CCCN(C(C)=O)C2)s1 (configuration not stated),/,4%,/,/,/,/,/,/
COc1ccc(-c2nn(-c3ccccc3)cc2/C=C2/SC(=S)N(CCC(=O)O)C2=O)cc1,22µM*,50µM*,79µM*,?,32µM*,-34%,17*,/
O=c1[nH]c(SCc2c(F)cccc2Cl)nc2c1CCCC2,/,/,-11%,-1%,17%,-11%,/,/
CCCCn1c(N)c(N(CC(C)C)C(=O)c2ccc(OC)c(S(=O)(=O)N3CCOCC3)c2)c(=O)[nH]c1=O,-15%,7%,-16%,21%,/,-13%,/,/
Cc1ccc2nc(/C(C#N)=C/c3ccc(-c4ccccc4C(=O)O)o3)[nH]c2c1,20µM*,-18%[11.6 µM],?,?,22µM*,?,?,/
SMILES,Pol eta inh-1,WRN helicase inh,FEN1 inhibitor,Pol iota inh,Pol beta inh,Pol kappa inh-1,Pol kappa inh-2,Pol eta inh-2
Cc1ccc(C)c(N2CCN(C(=O)c3ccc4nc(-c5ccco5)c(-c5ccco5)nc4c3)CC2)c1,-15%,-31%,-18%,?,-18%,-12%,/,/
Cc1ccc(NC(=O)CCNS(=O)(=O)c2ccc3c(c2)oc(=O)n3C)cc1,50µM*,?,6%,20µM*,-3%,89µM*,/,?
Cc1ccc(OCC(=O)Nc2nnc(S(=O)(=O)N3CCC(C)CC3)s2)cc1,?,-19%,0%,?,?,?,/,85*
CCOCCCNc1nc2c(C)cccn2c(=O)c1/C=C1\SC(=S)N(C(C)CC)C1=O (configuration not stated),79µM*,?,-16%,16%,17%,-9%,27*,/
Cc1ccccc1OCC(=O)OCC(=O)Nc1ncc(Cl)c(C)c1Cl,28µM*,-11%[11.6 µM],-8%,?,/,?,?,?
Cc1c(Cl)cccc1N1CC(c2nc3ccccc3n2Cc2ccccc2F)CC1=O (configuration not stated),-14%,/,-21%,11%,16%,4%,/,/
Cc1c(Cl)cnc(NC(=O)COC(=O)[C@@H](NC(=O)c2ccco2)C(C)C)c1Cl,50µM*,-8%[11.6 µM],-20%,?,/,-17%,?,?
O=C(NC1CCCC1)c1ccc2nc[nH]c2c1,-13%,6%,0%,-7%,-1%,-4%,/,/
COc1cccc(OCCOc2ccc(/C=C3/SC(=S)NC3=O)cc2)c1,28µM*,?,-7%,?,10µM*,-53%,?,85*
COc1ccc(C(C)=O)cc1COc1ccccc1[N+](=O)[O-],0%,2%,-8%,7%,-24%,-9%,/,/
